{"source": "PubChem BioAssay (NCATS)", "key": {"[1]": {"target": "Aldehyde dehydrogenase, mitochondrial (Homo sapiens) (UniProt P05091)", "test": "qHTS for Inhibitors of the Aldehyde Dehydrogenase Family (ALDH2) Primary screen (AID 2061308); also: nearly all actives have a fitted effect of over 55% in size", "conditions": "ALDH2 enzyme inhibition qHTS, 1536-well; series mostly up to 56 µM"}, "[2]": {"target": "Retinaldehyde dehydrogenase 3 (Homo sapiens) (UniProt P47895)", "test": "qHTS for Inhibitors of the Aldehyde Dehydrogenase Family (ALDH1A3) Primary screen (AID 2061315)", "conditions": "ALDH inhibition qHTS; series mostly up to 56 µM"}}, "note": "Results filed as inconclusive are left out. A call without a number means that no potency is given here. The source made the active and inactive calls. Calls follow the shape of the dose curve; as a rule, active = well fitted curve in the direction sought with a large enough effect; inconclusive = small, poorly fitted or top-dose-only effect, or another doubt; inactive = no such curve, though single readings can be large; an effect the other way counts as inactive or inconclusive.", "data": [{"compound": "COc1ccc(C(=O)NCC(=O)OC(C(=O)Nc2cc(C(F)(F)F)ccc2Cl)c2ccccc2)cc1OC", "note": "(stereo not given)", "values": [{"measurement": "Potency", "setting": "[1]", "result": "inactive"}, {"measurement": "Potency", "setting": "[2]", "result": "inactive"}]}, {"compound": "O=C(O)c1ccc(O)c2ncc(N3CCCCC3)cc12", "values": [{"measurement": "Potency", "setting": "[1]", "result": "inactive"}, {"measurement": "Potency", "setting": "[2]", "result": "inactive"}]}, {"compound": "CCOc1ccc(CCNC(=O)c2cc3sccc3[nH]2)cc1OCC", "values": [{"measurement": "Potency", "setting": "[1]", "result": "inactive"}, {"measurement": "Potency", "setting": "[2]", "result": "inactive"}]}, {"compound": "O=c1c2[nH]c3cc(Br)sc3c2cnn1Cc1ccccc1F", "values": [{"measurement": "Potency", "setting": "[1]", "result": "inactive"}, {"measurement": "Potency", "setting": "[2]", "result": "inactive"}]}, {"compound": "O=[S+]([O-])(Nc1nccs1)c1ccc(NCc2cccc(Cl)c2)cc1", "values": [{"measurement": "Potency", "setting": "[1]", "result": "inactive"}, {"measurement": "Potency", "setting": "[2]", "result": "inactive"}]}, {"compound": "COc1ccc2c(c1)C=C1Cn3c-2c(C2CCCCC2)c2ccc(cc23)C(=O)NS(=O)(=O)N(C)CCOCCN(C)C1=O", "values": [{"measurement": "Potency", "setting": "[1]", "result": "inactive"}, {"measurement": "Potency", "setting": "[2]", "result": "inactive"}]}, {"compound": "Cc1ccc(NS(=O)(=O)c2ccc3c(ccn3C)c2)cc1C", "values": [{"measurement": "Potency", "setting": "[1]", "result": "inactive"}, {"measurement": "Potency", "setting": "[2]", "result": "inactive"}]}, {"compound": "Cc1cccc(-c2ccc3ncnc(N(C)Cc4ccco4)c3c2)c1", "values": [{"measurement": "Potency", "setting": "[1]", "result": "inactive"}, {"measurement": "Potency", "setting": "[2]", "result": "inactive"}]}, {"compound": "COc1ccc(C2=Nn3c(nnc3-c3ccccc3F)SC2)cc1OC", "values": [{"measurement": "Potency", "setting": "[1]", "result": "inactive"}, {"measurement": "Potency", "setting": "[2]", "result": "inactive"}]}, {"compound": "O=C(CNC(=O)c1ccc2cc[nH]c2c1)OC(C(=O)Nc1cc(C(F)(F)F)ccc1Cl)c1ccccc1", "note": "(stereo not given)", "values": [{"measurement": "Potency", "setting": "[1]", "result": "inactive"}, {"measurement": "Potency", "setting": "[2]", "result": "inactive"}]}, {"compound": "O=C(Nc1nc(Nc2cc(F)cc(F)c2)nc(NC2CCCC2)n1)OCc1ccccc1", "values": [{"measurement": "Potency", "setting": "[1]", "result": "inactive"}, {"measurement": "Potency", "setting": "[2]", "result": "inactive"}]}, {"compound": "Cc1ccc(-c2ccc(=O)n(CC(=O)NCCc3ccc(O)cc3)n2)cc1", "values": [{"measurement": "Potency", "setting": "[1]", "result": "inactive"}, {"measurement": "Potency", "setting": "[2]", "result": "inactive"}]}, {"compound": "COc1ccc2nc(-c3cccc(OCc4ccccc4)c3)sc2c1", "values": [{"measurement": "Potency", "setting": "[1]", "result": "inactive"}, {"measurement": "Potency", "setting": "[2]", "result": "inactive"}]}, {"compound": "O=C1CCc2cc(S(=O)(=O)Nc3ccc(F)c(Cl)c3)ccc2N1", "values": [{"measurement": "Potency", "setting": "[1]", "result": "inactive"}, {"measurement": "Potency", "setting": "[2]", "result": "inactive"}]}, {"compound": "O=C1CCCC2=C1C(c1[nH]ncc1Cl)N=C(Nc1nc3c(Br)cccc3o1)N2", "note": "(stereo not given)", "values": [{"measurement": "Potency", "setting": "[1]", "result": "inactive"}, {"measurement": "Potency", "setting": "[2]", "result": "inactive"}]}]}
